The source of these data is PubChem BioAssay (NCATS).

A short description of test [1]: Primary qHTS for inhibitors of La Crosse Virus (LACV) - induced cell death in SH-SY5Y cells (AID 1508616).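 Note: top concentration of the series differs between compounds; higher means more rescue of cells from virus-induced death.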 A digest of the protocol: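 Readout was luminescence from ATPLite 1step added after a 6-day LACV infection (0.01 MOI) of SH-SY5Y cells that had received pin-transferred compound 24 hr after seeding.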
A short description of test [2]: Primary qHTS for Vero E6 cytotoxicity: counterscreen for inhibitors of SARS-S pseudo-typed particle cell entry (AID 1479150; calls by dose curve).
Test [3] can be described thus: Cytotoxicity counterscreen for inhibitors of SARS-CoV-2 cell entry (AID 1645845; calls by dose curve; note: nearly all actives have a fitted effect of over 50% in size). The conditions noted are these: outcome: dose series up to 57.1 µM unless noted. A digest of the protocol:
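HEK293-ACE2 cells (Expi293F stably expressing human ACE2) seeded overnight, then compound for 1 h plus 48 h at 37C. Viability as ATP content by luminescence; normalized to wells with cells and media-only wells.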

A short description of test [4]: Primary qHTS to identify inhibitors of SARS-CoV-2 cell entry (AID 1645846; calls by dose curve; note: nearly all actives have a fitted effect of over 45% in size). The following applies: activity change, negative = inhibition: at 57.1 µM (top of the series) unless noted. A digest of the protocol: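 Entry measured by luciferase signal 48 h after adding SARS-CoV-2-S pseudotyped MLV particles to HEK293-ACE2 cells preincubated 1 h with compounds. Normalisation: bald particles and spike particles.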
Background: qHTS replaces the single test concentration by a dilution series.

The nature of test [5]: VSVG counterscreen qHTS to identify inhibitors of SARS-CoV-2 cell entry (AID 1645847; calls by dose curve; note: potency is the fitted concentration of half-maximal effect; nearly all actives have a fitted effect of over 65% in size). The conditions noted are these: VSV-G pseudotyped particle entry, luciferase. In a few lines: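 Luminescence read after 48 h infection at 37 C with VSV-G-pseudotyped MLV particles, following 1 h compound exposure of Expi293F cells stably expressing human ACE2; scaled between bald particle and VSV-G particle wells.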
(The purpose of a counterscreen is to sort out artefacts and off-target activity.)

Test [6] can be described thus: Primary qHTS for inhibitors of nuclear receptor binding SET domain protein 2 (NSD2) in an isogenic RCH-ACV NSD2 p.E1099K mutant (9B) (AID 1645876). Note: potency is the fitted concentration of half-maximal effect; nearly all actives have a fitted effect of over 70% in size.
The nature of test [7]: Confirmatory qHTS for VERO E6 Cytotoxicity Assay: Counterscreen for SARS-CoV-2 CPE Assay (AID 1508605; calls by dose curve; note: nearly all actives have a fitted effect of over 60% in size).
The nature of test [8]: Primary qHTS for small molecule stabilizers of the endoplasmic reticulum resident proteome: Secreted ER Calcium Modulated Protein (SERCaMP) assay (AID 1508630). In a few lines: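 GLuc-SERCaMP-expressing SH-SY5Y cells, pretreated 16 h with compound, are challenged with thapsigargin to empty ER calcium stores; after 4 h, coelenterazine is added directly to the medium and luminescence is imaged.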

For test [9], the target named is Calcium and integrin-binding protein 1 (Homo sapiens) (UniProt Q99828). The test is described as follows: Validation qHTS for Identification of Calcium Integrin Binding protein 1 (CIB1) Competitor (AID 1508618). In a few lines:
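CIB1-GST (1 uM final) incubated 15 min at room temperature with compounds (up to 114 uM), then FITC-labelled alphaIIb peptide (100 nM) added. FP read (Ex 480/Em 540) after 15 min, pH 7.4 buffer containing 5 mM CaCl2.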

For a further test, the target named is Papain (Carica papaya) (UniProt P00784). Nature of the test: Primary qHTS assay for inhibitors of the protease papain (AID 1645873).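 Note: papain turnover of Z-FR-AMC read as the AMC fluorescence gain over 10 min.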
Test [10] in a line: Counterscreen qHTS for small molecule stabilizers of the endoplasmic reticulum resident proteome: GLuc-NoTag assay (AID 1508627).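 Note: SH-SY5Y cells given compound then 100 nM thapsigargin to empty ER calcium.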 A digest of the protocol: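 SH-SY5Y cells stably expressing constitutively secreted GLuc without SERCaMP tag, exposed to compound for 19 hr, then to 100 nM thapsigargin for 4 hr at 37C. Medium luciferase was read by coelenterazine luminescence without lysis.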

A short description of test [11]: Confirmatory qHTS for small molecule stabilizers of the endoplasmic reticulum resident proteome: Secreted ER Calcium Modulated Protein (SERCaMP) assay (AID 1508628). Note: potency is the fitted concentration of half-maximal effect; nearly all actives have a fitted effect of over 40% in size. A digest of the protocol:
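We seeded SH-SY5Y-GLuc-SERCaMP cells, added compounds (three concentrations in the primary run, eleven up to 76.6 uM in confirmation), incubated 16 h, depleted ER calcium with thapsigargin, and read luciferase 4 h later.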

A short description of test [12]: Cell Viability qHTS for small molecule stabilizers of the endoplasmic reticulum resident proteome (AID 1508629).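 Note: human SH-SY5Y neuroblastoma cells carrying the GLuc-SERCaMP reporter; compound exposure about 46 h in total before the viability read.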 The conditions noted are these: cell viability counter-screen, 100 nM thapsigargin for final 4 h.

Values joined by “and” are separate entries in the source; they are usually repeats but may differ in a detail not shown here. Equal entries are not always repeated. Records with an inconclusive call do not appear. Entries that show only a call come without a potency. Active and inactive are the calls of the source. Unless noted, calls come from the whole dose curve; as a rule, active = well fitted curve in the direction sought with a large enough effect; inconclusive = small, poorly fitted or top-dose-only effect, or another doubt; inactive = no such curve, though single readings can be large; an effect the other way counts as inactive or inconclusive.

Papain (Carica papaya), sequence (P00784 whole entry, looked up): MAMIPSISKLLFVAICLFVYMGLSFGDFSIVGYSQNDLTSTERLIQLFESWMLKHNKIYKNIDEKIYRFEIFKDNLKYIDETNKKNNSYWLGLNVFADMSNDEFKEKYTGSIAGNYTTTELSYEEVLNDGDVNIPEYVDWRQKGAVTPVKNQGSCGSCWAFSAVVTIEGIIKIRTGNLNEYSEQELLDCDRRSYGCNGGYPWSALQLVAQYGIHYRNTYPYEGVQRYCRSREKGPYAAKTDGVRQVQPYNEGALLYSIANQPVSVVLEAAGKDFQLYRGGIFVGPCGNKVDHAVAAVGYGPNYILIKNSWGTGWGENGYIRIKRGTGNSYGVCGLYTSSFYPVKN
Calcium and integrin-binding protein 1 (Homo sapiens), sequence (Q99828 whole entry, looked up): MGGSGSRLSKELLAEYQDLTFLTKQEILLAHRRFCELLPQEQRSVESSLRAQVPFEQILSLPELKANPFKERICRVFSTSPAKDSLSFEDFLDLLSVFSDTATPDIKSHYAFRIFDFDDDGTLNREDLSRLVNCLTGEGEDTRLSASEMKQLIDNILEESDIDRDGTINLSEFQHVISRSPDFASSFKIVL

For the compound `CCCCCCC(C)(C)c1ccc([C@@H]2C[C@H](O)CC[C@H]2CCCO)c(O)c1`, the Potency result in test [1] was “inactive”.

Take `O=C(O)C(Cl)(Cl)Cl`: the Potency entry in test [2] is “inactive”. For the same compound, the result in [3] was inactive. Also, the activity change, negative = inhibition in test [4] was -27.9%.

In the case of `CC(C)CCC(=O)O[C@H]1CC[C@H]2[C@@H]3CCC4=CC(=O)CC[C@]4(C)[C@H]3CC[C@]12C`, the Potency result in test [2] is “inactive”. The outcome in test [3] was inactive. For the same compound, the activity change, negative = inhibition in [4] was -25.5%.

Consider `CN1[C@H]2CC[C@@H]1[C@@H](C(=O)O)[C@@H](OC(=O)c1ccccc1)C2`, for which, in [2], the Potency result was “inactive”. In addition, in test [3], the outcome was inactive. The activity change, negative = inhibition in test [4] is -21.7% [at 114 µM].

Regarding `C/C(=C\c1csc(C)n1)[C@@H]1C[C@@H]2O[C@]2(C)CCC[C@H](C)[C@H](O)[C@@H](C)C(=O)C(C)(C)[C@@H](O)CC(=O)O1`, the Potency result in test [2] was “inactive”. For the same compound, the call in test [3] was inactive. In test [4], the activity change, negative = inhibition is -75.8% and -81.1%. Moreover, the Potency in [5] is 34.1 nM (active); in [6] it was 6.6 nM (active).

Turning to `O=c1c2ccccc2[se]n1-c1ccccc1`, the result in [7] and in test [8] was inactive. The Potency entry in test [1] is “inactive”.

On to `C[C@]12Cc3cn4c(nc3C=C1CCC1C2CC[C@@]2(C)[C@H]1CC[C@@]2(O)C#N)nc1ccccc14` (stereo partly specified), for which the Potency entry in test [1] and in test [9] was “inactive” throughout. Also, in [8], the result was inactive.

For `CN(C(=O)Cc1ccc(Cl)c(Cl)c1)C(CN1CCCC1)c1cccc(OCC(=O)O)c1` (stereo unspecified), the Potency result (in test [1]; in test [9]; in the test with Papain (Carica papaya)) was “inactive” throughout. Further, the outcome in test [8] was inactive.

For `C[C@]12CC[C@H](OS(=O)(=O)O)CC1=CC[C@@H]1[C@@H]2CC[C@]2(C)C(=O)CC[C@@H]12`, in [2], the Potency entry was “inactive”. Further, in [3], the outcome was inactive. For the same compound, in test [4], the activity change, negative = inhibition was -5.13%.

Turning to `C[N+]1(C)CCN(c2ccccc2)CC1`, the Potency entry (in test [1]; in test [9]; with Papain (Carica papaya)) was “inactive” each time. Moreover, the result in test [8] was inactive.

As to `O=P(O)(O)C(Cl)(Cl)P(=O)(O)O`, in test [2], the outcome was “inactive [at 5.34 µM]”. Besides, the activity change, negative = cytotoxicity in test [3] was 3.8% [at 5.25 µM] (inactive). Besides, the activity change, negative = inhibition in test [4] is -6.21% [at 5.25 µM].

For `Oc1ccc2c3c1O[C@H]1[C@@H](O)CC[C@@]4(O)[C@@H](C2)N(CC2CCC2)CC[C@]314`, the Potency entry in test [2] was “inactive”. Further, the compound was called inactive in [3]. In test [4], the activity change, negative = inhibition worked out at 1.55%.

Regarding `O=[N+]([O-])c1cc(O)c(O)c([N+](=O)[O-])c1`, the Potency result in test [1] and in test [9] was “inactive” each time. The result in test [8] was inactive.

Regarding `O=c1[nH]cc(N(CCCl)CCCl)c(=O)[nH]1`, the Potency result in [2] is “inactive”. Moreover, the compound was called inactive in test [3]. Besides, in test [4], the activity change, negative = inhibition is -21% [at 114 µM].

Regarding `CCCCCCC(=O)O[C@H]1CC[C@H]2[C@@H]3CC[C@H]4CC(=O)C=C(C)[C@]4(C)[C@H]3CC[C@]12C`, in [2], the Potency result was “inactive”. Besides, in [3], the call was inactive. Further, the activity change, negative = inhibition in [4] was -7.93%.

Turning to `CN1CC[C@@]2(C)c3cc(OC(=O)Nc4ccccc4)ccc3N(C)[C@@H]12`, the Potency entry in test [1] and in [9] was “inactive” in each case. The outcome in [10] and in test [8] was inactive. Moreover, the Potency in test [11] is 39.8 µM (active).

Regarding `c1ccc2sc(SNC3CCCCC3)nc2c1`, the Potency result in test [2] is “inactive”. Also, in test [3], the result was inactive. Besides, the activity change, negative = inhibition in test [4] was determined as 2.84% [at 114 µM].

For the compound `CN1C2CCC1CC(OC(c1ccccc1)c1ccccc1N)C2` (stereo unspecified), the Potency result (in [1]; in [9]; in the test with Papain (Carica papaya)) was “inactive” throughout. For the same compound, the outcome in [10] was inactive. The Potency in test [11] is 31.6 µM (active).

Consider `Nc1ccc(CCN2CCN(c3cccc(C(F)(F)F)c3)CC2)cc1`, for which the Potency result (in test [1]; in test [9]; with Papain (Carica papaya)) was “inactive” in each case. The result in [10] and in test [8] was inactive. Moreover, in test [12], the max response was 11.7% (inactive).
